Results on 28 molecules are retold here after PubChem BioAssay (Tox21).

The nature of assay [1]: qHTS assay to test for compound auto fluorescence at 535 nm (green) in HEK293 cells (AID 720680).
A short description of assay [2]: qHTS assay to test for compound auto fluorescence at 460 nm (blue) in HEK293 cell free culture (AID 720681). The essentials:
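Compounds were added to cell-free DMEM with 10% FBS and fluorescence read directly. The blue channel used 405 nm excitation and 460 nm emission, with triamterene as the reference fluorophore.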
In general terms: Quantitative high-throughput screening tests each substance at several concentrations.

Assay [3] can be described thus: qHTS assay to test for compound auto fluorescence at 590 nm (red) in HEK293 cell free culture (AID 720683). A digest of the protocol:
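Cell-free wells of DMEM with 10% FBS received compound, and intrinsic fluorescence was read at excitation/emission 540/590 nm. Values expressed as equivalence to Rose Bengal sodium.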

The nature of assay [4]: qHTS assay to test for compound auto fluorescence at 590 nm (red) in HepG2 cell free culture (AID 720684). The essentials: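 Compound was pinned into wells holding MEM with 10% FBS and no cells, and red fluorescence was read at Ex/Em 540/590 nm. Signal is expressed as auto fluorescence equivalency relative to Rose Bengal sodium.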
Assay [5] in a line: qHTS assay to test for compound auto fluorescence at 460 nm (blue) in HepG2 cell free culture (AID 720685). The essentials: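 Compound (23 nL) or DMSO pinned into cell-free MEM with 10% FBS; blue fluorescence read at 405/460 nm excitation/emission, expressed as auto-fluorescence equivalency to triamterene.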
Assay [6] in a line: qHTS assay to test for compound auto fluorescence at 535 nm (green) in HepG2 cell free culture (AID 720686).
The target in assay [7] is Glucocorticoid receptor (Homo sapiens) (UniProt P04150). The assay can be described thus: qHTS assay to identify small molecule agonists of the glucocorticoid receptor (GR) signaling pathway (AID 720691; active = well fitted activation curve with a large enough effect in the signal ratio in the repeat runs, not every such curve was filed as active; inconclusive = weak or mixed curves, or effect the other way; inactive = no such curve, though single readings can be large or run the other way; the % refers to the signal ratio; note: potency is the fitted concentration of half-maximal effect). A digest of the protocol:
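qHTS in GR-bla HeLa cells: 4 h settling at 37 C/5% CO2, 18 h compound incubation at 37 C, 2 h LiveBLAzer B/G FRET substrate at room temperature, fluorescence intensity measured.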

The target is the same in assay [8]. Briefly: qHTS assay to identify small molecule antagonists of the glucocorticoid receptor (GR) signaling pathway (AID 720692; active = well fitted inhibition curve with a large enough effect in the signal ratio in the repeat runs, not every such curve was filed as active; inconclusive = weak or mixed curves, or effect the other way; inactive = no such curve, though single readings can be large or run the other way; the % refers to the signal ratio). The essentials:
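Inhibition of glucocorticoid signalling is measured in HeLa cells with a GRE-controlled beta-lactamase reporter; cells are co-treated with compound and 5 nM dexamethasone (final) for 18 h before FRET substrate readout.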

The nature of assay [9]: qHTS assay to test for compound auto fluorescence at 460 nm (blue) in HepG2 cells (AID 720687). The essentials: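 HepG2 cells in MEM with 10% FBS, attached overnight at 37 C, were exposed to compound or DMSO for 1 hr at 37 C, 5% CO2. Blue fluorescence was read at 405/460 nm, with triamterene as reference fluorophore.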
Assay [10] in a line: qHTS assay to test for compound auto fluorescence at 535 nm (green) in HEK293 cell free culture (AID 720682). The essentials: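 Using fluorescein as calibrant, autofluorescence was quantified at 485/535 nm in cell-free DMEM containing 10% FBS after pintool addition of compound or vehicle.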

Values joined by “and” are separate entries in the source; they are usually repeats but may differ in a detail not shown here. Equal entries are not always repeated. A number with no mark means an inactive call. Active and inactive are the calls of the source. Unless noted, calls come from the whole dose curve; as a rule, active = well fitted curve in the direction sought with a large enough effect in the repeat runs; inconclusive = weak or mixed curves; inactive = flat fitted curve, though single readings scatter.
% is set by controls: 0 for no effect and ±100 for the full control effect.

Chain of Glucocorticoid receptor (Homo sapiens) (P04150 whole entry, looked up): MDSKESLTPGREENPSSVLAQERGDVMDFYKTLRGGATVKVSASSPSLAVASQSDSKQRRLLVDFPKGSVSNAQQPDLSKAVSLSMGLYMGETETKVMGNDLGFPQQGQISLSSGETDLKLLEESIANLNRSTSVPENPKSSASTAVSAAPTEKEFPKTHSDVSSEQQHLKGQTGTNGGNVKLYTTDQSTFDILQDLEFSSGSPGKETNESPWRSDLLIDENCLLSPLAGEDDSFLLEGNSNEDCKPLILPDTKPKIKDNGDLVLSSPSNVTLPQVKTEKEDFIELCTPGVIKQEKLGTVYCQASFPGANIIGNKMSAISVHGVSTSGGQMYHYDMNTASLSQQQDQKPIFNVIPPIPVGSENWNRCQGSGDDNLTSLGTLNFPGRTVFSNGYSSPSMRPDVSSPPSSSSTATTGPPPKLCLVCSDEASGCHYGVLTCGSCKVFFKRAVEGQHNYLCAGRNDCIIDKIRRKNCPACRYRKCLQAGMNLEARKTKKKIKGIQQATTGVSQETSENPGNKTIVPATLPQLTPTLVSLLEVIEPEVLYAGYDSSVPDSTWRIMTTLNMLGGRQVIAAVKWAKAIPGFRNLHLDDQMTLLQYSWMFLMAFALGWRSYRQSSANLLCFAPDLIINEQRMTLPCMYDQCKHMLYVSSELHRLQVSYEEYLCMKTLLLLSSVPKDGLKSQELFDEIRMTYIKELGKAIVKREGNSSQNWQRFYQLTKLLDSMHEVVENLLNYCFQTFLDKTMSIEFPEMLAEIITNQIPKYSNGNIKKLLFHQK

For `NC(=S)NC(N)=S`, the Potency entry in [1], in assay [2], in [3], in assay [4], in assay [5] and in [6] was “inactive” in each case. Further, the Potency result in assay [7] and in assay [8] was “inactive” each time.

Consider `COc1ccc(NC(=O)CC(C)=O)cc1`, for which the Potency entry in [1], in [2], in assay [3], in [4], in [6] and in assay [9] was “inactive” each time.

As for `Cc1c2ccccc2c(C)c2c1ccc1ccccc12`, the Potency result in assay [1], in assay [2], in [3], in assay [4], in assay [5] and in [6] was “inactive” throughout. In assay [7], the Potency was 3.85 µM (active) and 54.9 µM [inconclusive] (active).

As for `COc1ccc(-c2coc3cc(O)ccc3c2=O)cc1`, the Potency result in [1], in assay [2], in [3], in assay [4], in assay [5] and in [6] was “inactive” each time. Moreover, the Potency result in [7] was “inactive”.

For the molecule `CC(C)(C)CC(C)(C)c1ccc(Nc2ccc(C(C)(C)CC(C)(C)C)cc2)cc1`, in assay [1], the fluorescence, % of fluorescein is -0.0015% [at 3.72 µM]. The activity change in [10] was 0.0494% [at 3.72 µM, stronger effect = higher value]. The fluorescence, % of fluorescent control in assay [3] was 0.0404% [at 3.72 µM]; in assay [5], 0.0515% [at 3.72 µM]. In assay [4], the fluorescence, % of Rose Bengal is 0.189% [at 3.72 µM]. For the same molecule, the fluorescence, % of fluorescein control in assay [6] is 0.0526% [at 3.72 µM]. For the same molecule, the activation in assay [7] is -1.13% [at 6.9 µM]. Further, the activity change, negative = inhibition in [8] is -25.8% [at 7.04 µM].

Consider `CCC(CC)C(C)CCOC(C)=O` (stereo not given), for which the Potency result in [1], in assay [2], in [3], in assay [5], in [6] and in assay [9] was “inactive” each time.

As for `O=c1[nH]c2ccccc2n1CCCN1CCN(C(c2ccccc2)c2ccccc2)CC1`, the Potency entry in assay [1], in assay [2], in assay [3], in assay [4], in [5] and in assay [6] was “inactive” each time. Further, the Potency entry in assay [9] and in assay [7] was “inactive” in each case.

Regarding `CCC(C)n1ncn(-c2ccc(N3CCN(c4ccc(OC[C@H]5CO[C@](Cn6cncn6)(c6ccc(Cl)cc6Cl)O5)cc4)CC3)cc2)c1=O` (stereo not given in full), the Potency entry in [1], in [2], in assay [3], in assay [4], in assay [5] and in assay [6] was “inactive” each time. The Potency entry in assay [9] is “inactive”.

In the case of `CCO[C@@H]1O[C@H](C(COCc2ccccc2)OCc2ccccc2)[C@H](OCc2ccccc2)[C@H]1O` (stereo not given in full), the fluorescence, % of fluorescein in assay [1] was -0.012% [at 18.6 µM]. Also, the fluorescence, % of fluorescent control in assay [2] is 0.118% [at 18.6 µM]; in assay [3], -0.0196% [at 18.6 µM]; in assay [5] it was -0.0414% [at 18.6 µM]; in assay [9] it was -0.0213% [at 18.6 µM]. The fluorescence, % of fluorescein control in assay [6] is -0.102% [at 18.6 µM]. Moreover, in assay [7], the Potency entry was “inactive”.

`FC(F)(F)c1cccc(Cl)c1`: the Potency entry in assay [1], in [2], in assay [3], in assay [5], in [6] and in assay [9] was “inactive” in each case. Moreover, the Potency result in [7] and in assay [8] was “inactive” each time.

Consider `O=C(/C=C/c1ccccc1)OC/C=C/c1ccccc1`, for which the Potency entry in [1], in [2], in assay [3], in assay [4], in [5] and in [6] was “inactive” in each case. Also, the Potency entry in [9], in assay [7] and in assay [8] was “inactive” in each case.

Take `Nc1nc2c(ncn2COCCO)c(=O)[nH]1`: the fluorescence, % of fluorescein in assay [1] was 0.029% [at 18.6 µM]. Further, the fluorescence, % of fluorescent control in assay [2] is 0.0219% [at 18.6 µM]; in assay [3] it was 0.0201% [at 18.6 µM]; in assay [5], 0.0242% [at 18.6 µM]; in [9], 0.176% [at 18.6 µM]. Besides, in assay [4], the fluorescence, % of Rose Bengal is -0.264% [at 18.6 µM]. Moreover, in [6], the fluorescence, % of fluorescein control was -0.0997% [at 18.6 µM]. Besides, the Potency entry in assay [7] and in assay [8] was “inactive” each time.

As for `CCC(=O)OC(=O)CC`, the Potency entry in [1], in [2], in assay [3], in [4], in assay [5] and in assay [6] was “inactive” throughout. Also, the Potency result in [7] and in [8] was “inactive” in each case.

Consider `CN1CCC[C@@H]1CCO[C@](C)(c1ccccc1)c1ccc(Cl)cc1`, for which the Potency entry in assay [1], in [2], in [3], in assay [4], in [5] and in [6] was “inactive” each time. Moreover, in assay [9], the Potency result is “inactive”.

Take `OC1CCC(C2CCCCC2)CC1` (stereo not given): the Potency result in assay [1], in assay [2], in assay [3], in assay [4], in [5] and in assay [6] was “inactive” in each case. Also, the Potency entry in assay [9] and in assay [7] was “inactive” in each case.

Take `O=C(O)CN(CCN(CC(=O)O)CC(=O)O)CC(=O)O`: the Potency entry in assay [1], in assay [2], in [3], in assay [5] and in [6] was “inactive” each time.

Regarding `Nc1cc(Cl)c(O)c(Cl)c1`, the Potency result in [1], in assay [10], in assay [3], in [4], in assay [5] and in assay [6] was “inactive” each time. Besides, the Potency entry in assay [9] and in assay [7] was “inactive” each time.

`CCCCNS(=O)(=O)c1ccc(C)cc1`: the Potency entry in [1], in [2], in assay [3], in assay [4], in assay [5] and in assay [6] was “inactive” throughout. Further, the Potency result in assay [9] and in assay [7] was “inactive” in each case.

Take `CCCCCCC1CCCC(=O)O1` (stereo not given): the Potency entry in [1], in [2], in assay [3], in assay [4], in assay [5] and in assay [6] was “inactive” in each case. The Potency entry in assay [9], in assay [7] and in [8] was “inactive” throughout.

With `CC(=O)Oc1cc2c(s1)CCN(C(C(=O)C1CC1)c1ccccc1F)C2` (stereo not given), the Potency entry in [1], in [2], in assay [3], in assay [4], in [5] and in assay [6] was “inactive” throughout. In addition, the Potency entry in [9] and in [7] was “inactive” in each case.

Turning to `CCN(CCN)c1cccc(C)c1`, the Potency entry in assay [1], in [2], in assay [3], in assay [5], in assay [6] and in [9] was “inactive” each time.

Turning to `CC1(C)CC(O)CC(C)(C)N1`, the Potency entry in assay [1], in assay [2], in [3], in assay [4], in assay [5] and in assay [6] was “inactive” each time. For the same molecule, the Potency result in assay [9], in assay [7] and in assay [8] was “inactive” in each case.

With `O=C(Nc1ccc2c(O)c(N=Nc3ccc(N=Nc4ccc(S(=O)(=O)O)cc4)cc3)c(S(=O)(=O)O)cc2c1)c1ccccc1`, the Potency entry in [1], in [2], in assay [3], in [5], in [6] and in assay [9] was “inactive” each time.

As for `CC(C(=O)O)c1ccc2c(c1)[nH]c1ccc(Cl)cc12` (stereo not given), the Potency entry in assay [1], in assay [2], in assay [3], in assay [4], in assay [5] and in assay [6] was “inactive” throughout. The Potency entry in assay [9], in [7] and in [8] was “inactive” throughout.

Turning to `Cc1ccc(C(=O)O)cc1`, the Potency result in assay [1], in assay [2], in assay [3], in assay [4], in assay [5] and in assay [6] was “inactive” each time. For the same molecule, in assay [9], the Potency result was “inactive”.

Take `O=C(/C=C/c1ccc(O)c(O)c1)O[C@@H](C(=O)O)[C@@H](OC(=O)/C=C/c1ccc(O)c(O)c1)C(=O)O`: the Potency result in [1], in assay [10], in assay [3], in assay [4], in assay [5] and in assay [6] was “inactive” in each case. Further, the Potency entry in assay [7] and in assay [8] was “inactive” in each case.

As to `CC(=O)[C@H]1CC[C@H]2[C@@H]3CCC4=CC(=O)CC[C@]4(C)[C@H]3CC[C@]12C`, the Potency result in assay [1], in assay [2], in [3], in [5], in [6] and in assay [9] was “inactive” in each case.

Regarding `CN(C)Cc1cc(C(C)(C)C)c(O)c(C(C)(C)C)c1`, the Potency entry in assay [1], in assay [2], in [3], in assay [4], in assay [5] and in assay [6] was “inactive” each time. Also, the Potency entry in assay [9] and in assay [7] was “inactive” in each case.
